These results are taken from PubChem BioAssay (NCATS).

Results filed as inconclusive are left out. Calls of active or inactive are those of the source. The call rests on the fitted dose curve; in most records, active means well fitted inhibition curve with a large enough effect; inconclusive means small, poorly fitted or top-dose-only effect; inactive means flat fitted curve, though single readings scatter.

Holding throughout (experiment): qHTS profiling for inhibitors of Plasmodium falciparum proliferation (AID 504749); further: nearly all actives have a fitted effect of over 60% in size
Conditions in all cases: P. falciparum in erythrocytes, SYBR Green DNA, 72 h; series mostly up to 28.7 µM
A general note: qHTS replaces the single test concentration by a dilution series.

The subject of test [1] is CP238. The procedure, abridged:
(§1)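 P. falciparum-infected erythrocytes (0.3% parasitemia, 2.5% hematocrit final) were exposed to compounds for 72 h at 37 C in 5% CO2, then lysed with SYBR Green buffer overnight at room temperature; parasite DNA fluorescence was normalized to artemisinin and DMSO controls.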

For test [2], the system named is CP247. The method in brief: as §1
For test [3], the system named is CP250. The procedure, abridged: as §1
Test [4] deals with CP252. The procedure, abridged: as §1
The subject of test [5] is CP256. The method in brief: as §1
In test [6] the test system is CP260. The procedure, abridged: as §1
Test [7] concerns CP262. The method in brief: as §1
In test [8] the test system is CP265. The method in brief:
as §1

Test [9] concerns CP266. The procedure, abridged: as §1
The test system of test [10] is CP268. The method in brief:
as §1
Potency means the concentration at half of the fitted maximal effect.

With `Cc1ccc(N(CC2=NCCN2)c2cccc(O)c2)cc1`, the Potency result in [1], in test [2], in test [3], in test [4], in test [5] and in test [6] was “inactive” in each case. In addition, the Potency result in test [7], in test [8] and in test [10] was “inactive” throughout. In addition, the compound was called inactive in test [9].
As to `N#Cc1ccc(C(c2ccc(C#N)cc2)n2cncn2)cc1`, the Potency result in test [1], in [2], in test [3], in test [4], in [5] and in test [6] was “inactive” in each case. For the same compound, the Potency result in test [7], in test [8] and in test [10] was “inactive” in each case. Further, the result in [9] was inactive.
Consider `CCCc1nn(C)c2c(=O)[nH]c(-c3cc(S(=O)(=O)N4CCN(C)CC4)ccc3OCC)nc12`, for which the Potency result in [1], in test [2], in test [3], in [4], in test [5] and in test [6] was “inactive” throughout. The Potency entry in test [7], in [8] and in test [10] was “inactive” in each case. For the same compound, the call in [9] was inactive.
As to `Nc1ccc(S(=O)(=O)Nc2ccnn2-c2ccccc2)cc1`, the Potency entry in test [1], in test [2], in test [3], in [4], in [5] and in test [6] was “inactive” each time. The Potency entry in [7], in test [8] and in test [10] was “inactive” in each case. In [9], the call was inactive.
As for `O=c1[nH]cnc2[nH]ncc12`, the Potency result in [1], in test [2], in test [3], in test [4], in test [5] and in [6] was “inactive” each time. The Potency entry in test [7], in test [8] and in [10] was “inactive” throughout. In addition, the result in test [9] was inactive.
Consider `O=c1n(CCCN2CCN(c3cccc(Cl)c3)CC2)nc2ccccn12`, for which the Potency entry in test [1], in test [2], in test [3], in test [4], in test [5] and in test [6] was “inactive” each time. Besides, the Potency result in test [8] and in test [10] was “inactive” each time. Besides, the result in test [9] was inactive.
In the case of `Clc1ccc(Nc2nnc(Cc3ccncc3)c3ccccc23)cc1`, the Potency result in [1], in [3], in test [4], in test [5], in test [7] and in test [8] was “inactive” throughout. In [10], the Potency entry was “inactive”. Also, in test [9], the result was inactive.
On to `CN1CCN(CCCN2c3ccccc3Sc3ccc(C(F)(F)F)cc32)CC1`, for which the Potency was 3.16 µM (active) in [1], 8.91 µM (active) in [3], 14.1 µM (active) in test [4] and 10 µM (active) in [6].
In the case of `CCc1ccc(CCOc2ccc(CC3SC(=O)NC3=O)cc2)nc1` (centres undefined), the Potency entry in [1], in test [3], in test [4], in test [5], in [6] and in test [7] was “inactive” each time. Further, the Potency result in test [8] and in test [10] was “inactive” throughout. In test [9], the compound was called inactive.
As to `Cc1cc2c(C(C)C)c(O)c(O)c(C=O)c2c(O)c1-c1c(C)cc2c(C(C)C)c(O)c(O)c(C=O)c2c1O`, the results for the Potency in test [2], in [5] and in test [8] were 11.2 µM (active), 11.2 µM (active) and 12.6 µM (active), respectively.
Take `NNCCc1ccccc1`: the Potency entry in test [1], in [2], in test [4], in test [5], in test [6] and in test [8] was “inactive” each time. The Potency result in test [10] was “inactive”.
For the compound `CCOC(=O)N1CCC(=C2c3ccc(Cl)cc3CCc3cccnc32)CC1`, the Potency result in test [1] and in test [7] was “inactive” in each case. In addition, the Potency is 3.55 µM (active) in test [3], 2 µM (active) in [4], 12.6 µM (active) in [6] and 10 µM (active) in test [8].
Regarding `NC(N)=NC(=O)c1nc(Cl)c(N)nc1N`, the Potency entry in test [4] and in test [7] was “inactive” each time. In addition, the Potency in [8] is 11.2 µM (active). In addition, the compound was called inactive in test [9].
Turning to `Cc1c(C)c2c(c(C)c1O)CCC(C)(COc1ccc(CC3SC(=O)NC3=O)cc1)O2` (centres undefined), the Potency entry in test [1], in test [3], in test [4], in test [5], in test [6] and in test [7] was “inactive” each time. The Potency result in test [10] is “inactive”. In addition, the outcome in [9] was inactive.
For the compound `CCOC(=O)C1=C[C@@]2(CC)CCCN3CCc4c(n1c1ccccc41)[C@H]32`, the Potency is 12 µM (active) in test [7] and 10.7 µM (active) in test [10].
On to `Cc1ccccc1C(OCCN(C)C)c1ccccc1` (centres undefined), for which the Potency entry in test [3] and in test [7] was “inactive” each time. Besides, the compound was called inactive in test [9].
As to `OC(CN1CCC(Cc2ccc(F)cc2)CC1)c1ccc(Cl)cc1` (centres undefined), the Potency entry in test [4] and in test [7] was “inactive” each time. Also, the Potency in test [6] is 3.16 µM (active). In addition, the compound was classed as inactive in test [9].
`Cc1oncc1C(=O)Nc1ccc(C(F)(F)F)cc1`: the Potency result in test [1], in test [2], in test [3], in [4], in [5] and in test [7] was “inactive” in each case. In addition, in [10], the Potency result is “inactive”. Also, the outcome in test [9] was inactive.
For `CC(C)NCC(O)COc1ccc(COCCOC(C)C)cc1` (centres undefined), the Potency result in test [1], in test [2], in [3], in test [4], in test [5] and in [7] was “inactive” throughout. For the same compound, the Potency result in test [8] and in test [10] was “inactive” each time. In [9], the result was inactive.
As to `CCCc1nc2c(C)cc(-c3nc4ccccc4n3C)cc2n1Cc1ccc(-c2ccccc2C(=O)O)cc1`, the Potency entry in test [3], in test [5] and in test [7] was “inactive” each time. Besides, in test [6], the Potency is 6.31 µM (active). Besides, the compound was called inactive in [9].
In the case of `Cc1[nH]c(=O)c(C#N)cc1-c1ccncc1`, the Potency result in test [1], in test [2], in [4], in test [5], in test [6] and in [7] was “inactive” throughout. Also, the Potency result in test [8] and in test [10] was “inactive” throughout. In [9], the call was inactive.
As to `Cn1cnc([N+](=O)[O-])c1Sc1ncnc2nc[nH]c12`, the Potency in test [2] is 6.31 µM (active). In addition, the Potency entry in test [5], in [6], in test [7] and in test [10] was “inactive” throughout. For the same compound, the compound was classed as inactive in [9].
Consider `CCOC(=O)C1=C[C@]2(CC)CCCN3CCc4c(n1c1ccccc41)[C@@H]32`, for which the Potency entry in [7] is “inactive”. In test [8], the Potency is 10 µM (active).
On to `O=C1CCc2cc(OCCCCc3nnnn3C3CCCCC3)ccc2N1`, for which the Potency in [1] is 3.16 µM (active). Moreover, the Potency entry in test [6] and in test [10] was “inactive” each time. For the same compound, the outcome in [9] was inactive.
Consider `N[C@@H]1CONC1=O`, for which the Potency entry in test [1], in test [3], in test [4], in test [5], in test [6] and in [7] was “inactive” each time. In addition, the Potency result in [8] and in test [10] was “inactive” each time. Moreover, the call in [9] was inactive.
Turning to `C#Cc1cccc(Nc2ncnc3cc(OCCOC)c(OCCOC)cc23)c1`, the Potency result in test [7] and in [8] was “inactive” in each case. The compound was called inactive in test [9].
On to `COc1ccc2nc(S(=O)Cc3ncc(C)c(OC)c3C)[nH]c2c1` (centres undefined), for which the Potency result in [1], in test [3], in test [4], in test [5], in test [6] and in [7] was “inactive” throughout. The Potency result in [8] and in test [10] was “inactive” throughout. Besides, the compound was classed as inactive in test [9].
As for `C1COC(NC(C2CC2)C2CC2)=N1`, in test [2], the Potency was 11.2 µM (active). Also, the Potency result in [7] and in test [10] was “inactive” throughout. The compound was classed as inactive in [9].
`NCCc1ccc(O)c(O)c1`: the Potency result in test [1], in test [2], in test [3], in test [4], in [6] and in test [7] was “inactive” throughout. The Potency entry in test [8] and in test [10] was “inactive” throughout. Besides, in test [9], the compound was called inactive.
